Among the data in PubChem BioAssay (NCI) are growth values, retold here.

Compounds without any hit were thinned out: in the full panel of roughly 83,000, 20% have a hit.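 Assay: single dose, 48 h. Readout: percent growth (0 = no net growth; negative = cell death). Active: <10.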 Unmarked numbers belong to inactive results. The source made the active and inactive calls.

The subject of this assay is MDA-MB-468 breast. The assay can be described thus: NCI-60 one-dose screen, 48 h (100 = growth as untreated, 0 = no growth, -100 = all killed). Particulars: 10 µM unless noted.
Consider `C#CC#CC#CC#CC#CC#CC#CC#CC[C@H]1OC[C@@H](COC(=O)O[C@@H](C(=O)O[C@H]2C[C@@]3(O)[C@@H](OC(=O)c4ccccc4)[C@@H]4[C@]5(OC(C)=O)CO[C@@H]5C[C@H](O)[C@@]4(C)C(=O)[C@H](OC(C)=O)C(=C2C)C3(C)C)[C@@H](NC(=O)c2ccccc2)c2ccccc2)O1`, for which the growth is 14.2%. Consider `COc1ccc(C(=O)Nc2cccc(-c3cc(=O)c4c(OC)c(OC)c(OC)cc4o3)c2)cc1`, for which the growth is 75.2%.

As for `N#CC1=C(N)Oc2c(sc3c(Br)cccc23)C1c1ccc(Cl)cc1` (stereo unspecified), the growth was 1.22% (active). `COc1ccc(Cn2c(C(N)=O)cc3c2-c2nc(N)ncc2CCC3)cc1`: the growth is 82.1%.

On to `CCOC(=O)CNC(=O)Sc1ccc(C(C)(C)C)cc1`, for which the growth is 111%. For the molecule `COc1cc(NCC(O)CN(CC(C)C)CC(C)C)c2nc(C)ccc2c1` (stereo unspecified), the growth was -6.94% (active). As for `C=CCOC(=O)C1=C(C)NC(=O)NC1c1c(Cl)n(C)c2ccccc12` (stereo unspecified), the figure is 106%. As for `COC(=O)[C@]12CC[C@@H](C)[C@H](C)[C@@H]1C1=CC[C@@H]3[C@@]4(C)CC(=O)[C@H](OC(=O)c5ccco5)[C@@]5(C)COC(=C45)C[C@@]3(C)[C@]1(C)CC2`, the growth was 8.15% (active). Take `O=[N+]([O-])c1cc(S(=O)(=O)Nc2ccccc2)ccc1Cl`: the growth is -33.4% (active). For `COc1ccccc1S(=O)Nc1ccccc1` (stereo unspecified), the growth is 97.2%.

`C=C(c1ccc(C(=O)O)c(F)c1)c1cc2c(cc1C)C(C)(C)C=CC2(C)C`: the growth was 93.8%. As for `O=C(O)c1cn(C2CC2)c2cc(N3CCN(C(=O)Nc4nc(-c5ccccc5)cs4)CC3)c(F)cc2c1=O`, the figure is 27.1%; as for `COc1cc(C2CC(c3ccc(Cl)cc3)=NN2C(C)=O)ccc1Oc1ccnc2cc(Cl)ccc12` (stereo unspecified), 67.4%. As for `Brc1ccc(C2CC(c3cccc(Nc4ccncc4)c3)=NN2c2ccccc2)cc1` (stereo unspecified), the figure is 78.2%. For the molecule `CC(C)(C)c1ccc(C(=O)N/N=C/c2ccc(O)cc2O)cc1`, the growth is -32.5% (active). As to `Oc1ccc(N=Cc2ccc(OCc3ccccc3)cc2)cc1`, the growth is 97.6%. The figure for `CC1COCC(C)N1C1=C(Cl)C(=O)c2ccccc2C1=O` (stereo unspecified) is -92% (active); for `CC(C)(C)[Si](C)(C)OC1[C@@H](COC(=O)NC(=O)CCl)O[C@@H](n2cnc3c(N)ncnc32)[C@H]1O[Si](C)(C)C(C)(C)C` (stereo partly specified) it is 65%. Turning to `CC1(C)NCCC[C@]2(C)[C@H]3CC[C@H]4[C@H]5[C@H](C(=O)/C=C/c6cccnc6)CCC[C@]5(CO)CC[C@@]4(C)[C@]3(C)CC[C@@H]12`, the growth is -12.6% (active). As for `COc1ccc(/C(C)=C(\c2ccc(OCCN3CCCCCC3)cc2)c2ccc(OC(=O)C3CCCCC3)cc2)cc1`, the figure is -74.5% (active). In the case of `COc1ccc(C(=O)N2c3ccccc3Sc3ccccc32)c(F)c1`, the growth is -13.7% (active). Regarding `N#Cc1cnn(C(=O)c2nn(-c3ccc(Cl)cc3)cc2O)c1N`, the growth was 32.1%. The figure for `c1ccc2c(c1)OC1OC2Oc2ccccc21` is 97.5%; for `CCN1/C(=C/C=C/C=C/c2sc3ccccc3[n+]2CC)Sc2ccccc21` it is -81% (active); for `CC(C)(C)OC(=O)CN1CCc2c(sc3ncnc(N4CCN(c5ccc(F)cc5)CC4)c23)C1` it is 92.3%. The figure for `CCC(C)N(c1ccc(Cl)cc1)c1nc(-c2ccc(Br)cc2)cs1` (stereo unspecified) is 95.7%.
